# Values without a mark were called inactive. Inconclusive results are not listed. Where a call stands in place of a potency, no number is given. Calls of active or inactive are those of the source. Calls follow the shape of the dose curve; as a rule, active = well fitted curve in the direction sought with a large enough effect; inconclusive = small, poorly fitted or top-dose-only effect, or another doubt; inactive = no such curve, though single readings can be large; an effect the other way counts as inactive or inconclusive.
# Columns and labels:
# [1] = Primary qHTS for inhibitors of nuclear receptor binding SET domain protein 2 (NSD2) in an isogenic RCH-ACV NSD2 p.E1099K mutant (9B) (AID 1645876); also: nearly all actives have a fitted effect of over 70% in size; also: potency is read from the fitted curve at half-maximal effect
# [2] = target: Phospholipid hydroperoxide glutathione peroxidase GPX4 (Homo sapiens) (UniProt P36969); assay: Primary qHTS Assay for Inhibitors of Recombinant Selenoprotein Glutathione Peroxidase 4 (GPX4) (AID 1845192); also: nearly all actives have a fitted effect of over 65% in size
# Method in brief: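 qHTS, GR-coupled: GPX4 200 nM + cpd 30 min RT → GSH 1 mM, NADPH 0.5 mM, GR 100 nM → CHP 0.5 mM start; fluor 340/450 at t0 and t15 min; no-enzyme wells as control.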
# [3] = target: Luciferin 4-monooxygenase (Photinus pyralis) (UniProt P08659); assay: Primary firefly luciferase (FLuc) qHTS assay for identification of artifact compounds. (AID 1845220); settings: outcome: dose series up to 54.1 µM unless noted; also: nearly all actives have a fitted effect of over 60% in size
# Method in brief: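 In this counter-screen for luciferase artifacts, test compounds met substrate (10 uM each luciferin and ATP) before 10 nM enzyme started the reaction. Light output was measured 5 min later.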
# [4] = Primary fluorescence-based thiol-reactive (MSTI) qHTS assay for identification of artifact compounds. (AID 1845221); also: nearly all actives have a fitted effect of over 65% in size; also: potency is read from the fitted curve at half-maximal effect
# Method in brief: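 Curve-fitted percent inhibition (4-parameter Hill) derived from fluorescence, Ex 525/Em 598 nm, scaled with Acetyl-MSTI and MSTI; 1 h incubation at room temperature.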
# [5] = system: Nanoluciferase (engineered Oplophorus gracilirostris luciferase); assay: Primary Nanoluciferase (NLuc) qHTS assay for identification of artifact compounds. (AID 1845222);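 also: NLuc secreted into diluted conditioned medium of S16 cells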
# Method in brief: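 Using secreted nanoluciferase in S16 culture medium (0.22 um filtered, 1:55 dilution), compounds were preincubated 15 min at RT. Signal was generated with Nano-Glo reagent (1:100) over 5 min.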
# [6] = Primary redox qHTS assay for identification of artifact compounds. (AID 1845223)
# Method in brief: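 Redox-cycling detection via DTT (250 uM final) oxidation coupled to Amplex Red (25 uM)/HRP (250 mU/mL) in HBSS. 15 min preincubation plus 30 min after DTT, room temperature. Ex/Em 525/598 nm; 4-parameter Hill fit against DMSO and 10 uM DA3003.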
# CRL-7250 = normal cell line; assay: Cytotoxic Profiling of Annotated Libraries Using Quantitative High-Throughput Screening (AID 1296008); settings: Five cell lines viability, CellTiter-Glo ATP luminescence, 48-72 h; max response: hits give low values; also: nearly all actives have a fitted effect of over 60% in size; also: potency is read from the fitted curve at half-maximal effect
# Method in brief: (§1)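 Compounds were pin-transferred onto cells and incubated 48 or 72 hr at 37 degree Celsius, 95% humidity. CellTiter-Glo was added, plates sat 10 min at room temperature, then ATP-coupled luminescence was imaged as the viability read-out.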
# HEK293 = assay: as above; settings: Five cell lines viability, CellTiter-Glo ATP luminescence, 48-72 h; max response: hits give low values
# Method in brief: as §1
# NIH3T3 = assay: as above; settings: Five cell lines viability, CellTiter-Glo ATP luminescence, 48-72 h; max response: hits give low values
# Method in brief: as §1
# C33A = assay: Primary qHTS to identify gynecologic anti-cancer compounds using libraries of approved drugs and bioactive compounds (AID 1345084); settings: Gynecologic cancer cell panel viability, ATPlite luminescence, 48 h; series mostly up to 57.5 µM; also: nearly all actives have a fitted effect of over 55% in size; also: potency is read from the fitted curve at half-maximal effect
# Method in brief: (§2)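 Cytotoxicity screen measuring ATP content by luciferase luminescence. Each compound is applied at five concentrations for 48 h at 37 C with 5% CO2.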
# CASKI = assay: as above; settings: Gynecologic cancer cell panel viability, ATPlite luminescence, 48 h; series mostly up to 57.5 µM
# Method in brief: as §2
# Es-2 = assay: as above; settings: Gynecologic cancer cell panel viability, ATPlite luminescence, 48 h; series mostly up to 57.5 µM
# Method in brief: as §2
# Hek293T = assay: as above; settings: Gynecologic cancer cell panel viability, ATPlite luminescence, 48 h, control line for the selectivity index; series mostly up to 57.5 µM
# Method in brief: as §2
# JEG-3 = assay: as above; settings: Gynecologic cancer cell panel viability, ATPlite luminescence, 48 h; series mostly up to 57.5 µM
# Method in brief: as §2
# OV90 = assay: as above; settings: Gynecologic cancer cell panel viability, ATPlite luminescence, 48 h; series mostly up to 57.5 µM
# Method in brief: as §2
# PA-1 = assay: as above; settings: Gynecologic cancer cell panel viability, ATPlite luminescence, 48 h; series mostly up to 57.5 µM
# Method in brief: as §2
# Tov-21-G = assay: as above; settings: Gynecologic cancer cell panel viability, ATPlite luminescence, 48 h; series mostly up to 57.5 µM
# Method in brief: as §2
# Tov112D = assay: as above; settings: Gynecologic cancer cell panel viability, ATPlite luminescence, 48 h; series mostly up to 57.5 µM
# Method in brief: as §2
# [7] = target: Calcium and integrin-binding protein 1 (Homo sapiens) (UniProt Q99828); assay: Primary qHTS for Identification of Calcium Integrin Binding Protein 1 (CIB1) Competitor (AID 1508620);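 also: GST tagged CIB1 binding a fluorescein labelled alphaIIb integrin peptide tracer; top concentration of the series differs between compounds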
# Method in brief: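 Fluorescence polarization competition: CIB1-GST (1 uM final) preincubated with compound 15 min at room temperature, then FITC-labeled alphaIIb peptide (100 nM final) added for another 15 min. Polarization read at Ex 480/Em 540.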
# CAOV3 = assay: Primary qHTS to identify gynecologic anti-cancer compounds using libraries of approved drugs and bioactive compounds (AID 1345084); settings: Gynecologic cancer cell panel viability, ATPlite luminescence, 48 h; series mostly up to 57.5 µM; also: nearly all actives have a fitted effect of over 55% in size; also: potency is read from the fitted curve at half-maximal effect
# Method in brief: as §2
# Chain of Phospholipid hydroperoxide glutathione peroxidase GPX4 (Homo sapiens) (P36969 whole entry, looked up): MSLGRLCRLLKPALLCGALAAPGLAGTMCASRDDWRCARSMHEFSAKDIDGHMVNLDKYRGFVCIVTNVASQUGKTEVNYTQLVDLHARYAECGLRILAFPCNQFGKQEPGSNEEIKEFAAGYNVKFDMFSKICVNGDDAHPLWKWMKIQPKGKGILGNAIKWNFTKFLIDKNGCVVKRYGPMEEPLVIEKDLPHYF
# Chain of Calcium and integrin-binding protein 1 (Homo sapiens) (Q99828 whole entry, looked up): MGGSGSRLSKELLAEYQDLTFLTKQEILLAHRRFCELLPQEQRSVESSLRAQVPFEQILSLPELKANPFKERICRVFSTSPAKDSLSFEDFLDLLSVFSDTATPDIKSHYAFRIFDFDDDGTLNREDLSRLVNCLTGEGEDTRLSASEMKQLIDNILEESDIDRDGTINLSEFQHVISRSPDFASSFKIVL
compound,measurement,setting,value
CC1=CC2(O)/C=C/C(C)(O)C(O)C(O)/C=C/C(=O)OC23C(=O)NC(CC(C)C)C3C1C (stereo unspecified),Potency,[1],inactive
same,Potency,[2],inactive
same,outcome,[3],inactive
same,Potency,[4],10300 nM (active)
same,Potency,[5],inactive
same,Potency,[6],inactive
same,max response,CRL-7250,-1.26%
same,max response,HEK293,-8.27%
same,max response,NIH3T3,0.398%
same,Potency,C33A,inactive
same,Potency,CASKI,inactive
same,Potency,Es-2,inactive
same,Potency,Hek293T,inactive
same,Potency,JEG-3,inactive
same,Potency,OV90,inactive
same,Potency,PA-1,inactive
same,Potency,Tov-21-G,inactive
same,Potency,Tov112D,inactive
C=C1[C@@]23C(=O)O[C@H](C)[C@]24O[C@@]2(C(=C)[C@]5(C=CC(=O)OC5(C)C)CC[C@]32C)[C@H](O)[C@@]1(C)OC4=O,Potency,[7],inactive
same,Potency,[1],inactive
same,Potency,[2],inactive
same,outcome,[3],inactive
same,Potency,[4],inactive
same,Potency,[5],inactive
same,max response,CRL-7250,-20.6%
same,max response,HEK293,-10.4%
same,max response,NIH3T3,0.197%
same,Potency,C33A,inactive
same,Potency,CAOV3,inactive
same,Potency,CASKI,inactive
same,Potency,Es-2,inactive
same,Potency,Hek293T,inactive
same,Potency,JEG-3,inactive
same,Potency,OV90,inactive
same,Potency,PA-1,inactive
same,Potency,Tov-21-G,inactive
same,Potency,Tov112D,inactive
CS[C@]1(CO)C(=O)N2[C@H]3C(=CC=C[C@@H]3O)C[C@@]2(SC)C(=O)N1C,Potency,[7],inactive
same,Potency,[1],inactive
same,Potency,[2],inactive
same,outcome,[3],inactive
same,Potency,[5],inactive
same,outcome,CRL-7250,inactive
same,max response,HEK293,-12.6%
same,max response,NIH3T3,-3.97%
same,Potency,C33A,inactive
same,Potency,CASKI,inactive
same,Potency,Es-2,inactive
same,Potency,Hek293T,inactive
same,Potency,JEG-3,inactive
same,Potency,OV90,inactive
same,Potency,PA-1,inactive
same,Potency,Tov-21-G,inactive
same,Potency,Tov112D,inactive
COc1ccc(CN(C(=O)[C@@H](N)Cc2c(C)cc(C(N)=O)cc2C)[C@@H](C)c2ncc(-c3ccccc3)[nH]2)cc1C(=O)O,Potency,[7],inactive
same,Potency,[1],inactive
same,Potency,[2],inactive
same,outcome,[3],inactive
same,Potency,[4],inactive
same,max response,CRL-7250,-8.53%
same,max response,HEK293,-8.03%
same,max response,NIH3T3,-6.08%
same,Potency,C33A,inactive
same,Potency,CAOV3,inactive
same,Potency,CASKI,inactive
same,Potency,Es-2,inactive
same,Potency,Hek293T,inactive
same,Potency,JEG-3,inactive
same,Potency,OV90,inactive
same,Potency,PA-1,inactive
same,Potency,Tov-21-G,inactive
same,Potency,Tov112D,inactive
CC1CCCC(O)CC(=O)Cc2cc(O)cc(O)c2C(=O)O1 (stereo unspecified),Potency,[7],inactive
same,Potency,[1],inactive
same,Potency,[2],inactive
same,outcome,[3],inactive
same,Potency,[5],inactive
same,Potency,[6],inactive
same,max response,CRL-7250,-9.43%
same,max response,HEK293,4.64%
same,max response,NIH3T3,2.95%
same,Potency,C33A,inactive
same,Potency,CAOV3,inactive
same,Potency,CASKI,inactive
same,Potency,Es-2,inactive
same,Potency,Hek293T,inactive
same,Potency,JEG-3,inactive
same,Potency,OV90,inactive
same,Potency,PA-1,inactive
same,Potency,Tov-21-G,inactive
same,Potency,Tov112D,inactive
C=CCN1CC[C@]23c4c5ccc(O)c4O[C@H]2[C@@H](O)CC[C@@]3(O)[C@H]1C5,Potency,[7],inactive
same,Potency,[1],inactive
same,outcome,[3],inactive
same,Potency,[4],inactive
same,Potency,[6],inactive
same,max response,CRL-7250,-15.6%
same,max response,HEK293,-13.2%
same,max response,NIH3T3,-28.6%
same,Potency,C33A,inactive
same,Potency,CAOV3,inactive
same,Potency,CASKI,inactive
same,Potency,Es-2,inactive
same,Potency,Hek293T,inactive
same,Potency,JEG-3,inactive
same,Potency,OV90,inactive
same,Potency,PA-1,inactive
same,Potency,Tov-21-G,inactive
same,Potency,Tov112D,inactive
C[C@@H]1CCC/C=C/[C@H]2C[C@@H](O)C[C@@H]2[C@@H](O)/C=C/C(=O)O1,Potency,[7],inactive
same,Potency,[1],290 nM (active)
same,Potency,[2],inactive
same,outcome,[3],inactive
same,Potency,[4],inactive
same,Potency,[5],inactive
same,Potency,[6],inactive
same,Potency,CRL-7250,206 nM (active)
same,Potency,HEK293,920 nM (active)
same,Potency,NIH3T3,4110 nM (active)
same,Potency,C33A,891 nM (active)
same,Potency,CAOV3,316 nM (active)
same,Potency,CASKI,1260 nM (active)
same,Potency,Es-2,501 nM (active)
same,Potency,Hek293T,1000 nM (active)
same,Potency,JEG-3,1000 nM (active)
same,Potency,OV90,316 nM (active)
same,Potency,PA-1,447 nM (active)
same,Potency,Tov-21-G,1120 nM (active)
same,Potency,Tov112D,1000 nM (active)
Cc1c(N2C(=O)[C@@H]3[C@H](O)CCN3C2=O)ccc(C#N)c1Cl,Potency,[1],inactive
same,Potency,[2],inactive
same,outcome,[3],inactive
same,Potency,[4],inactive
same,Potency,[6],inactive
same,max response,CRL-7250,-13.8%
same,max response,HEK293,-6.16%
same,max response,NIH3T3,-8.96%
same,Potency,C33A,inactive
same,Potency,CAOV3,inactive
same,Potency,CASKI,inactive
same,Potency,Es-2,inactive
same,Potency,Hek293T,inactive
same,Potency,JEG-3,inactive
same,Potency,OV90,inactive
same,Potency,PA-1,inactive
same,Potency,Tov-21-G,inactive
same,Potency,Tov112D,inactive
CC1(C)C(=O)N(c2ccc(C#N)c(C(F)(F)F)c2)C(=O)N1CCCCO,Potency,[7],inactive
same,Potency,[1],inactive
same,Potency,[2],inactive
same,outcome,[3],inactive
same,Potency,[4],inactive
same,Potency,[5],inactive
same,Potency,[6],inactive
same,max response,CRL-7250,-11%
same,max response,HEK293,-15.9%
same,max response,NIH3T3,-6.14%
same,Potency,C33A,inactive
same,Potency,CAOV3,inactive
same,Potency,CASKI,inactive
same,Potency,Es-2,inactive
same,Potency,Hek293T,inactive
same,Potency,JEG-3,inactive
same,Potency,OV90,inactive
same,Potency,PA-1,inactive
same,Potency,Tov-21-G,inactive
same,Potency,Tov112D,inactive
N#CC(O[C@@H]1O[C@H](CO)[C@@H](O)[C@H](O)[C@H]1O)c1ccccc1 (stereo partly specified),Potency,[1],inactive
same,Potency,[2],inactive
same,outcome,[3],inactive
same,Potency,[4],inactive
same,Potency,[5],inactive
same,Potency,[6],inactive
same,outcome,CRL-7250,inactive
same,max response,HEK293,-8.76%
same,max response,NIH3T3,1.1%
same,Potency,C33A,inactive
same,Potency,CAOV3,inactive
same,Potency,CASKI,inactive
same,Potency,Es-2,inactive
same,Potency,Hek293T,inactive
same,Potency,JEG-3,inactive
same,Potency,OV90,inactive
same,Potency,PA-1,inactive
same,Potency,Tov-21-G,inactive
same,Potency,Tov112D,inactive

# Source: PubChem BioAssay (NCATS)
